# Assay outcomes as filed in PubChem.
# Mtb FBA inh – inhibitors of M. tuberculosis fructose-bisphosphate aldolase. P9WQA3. purified M. tuberculosis FBA, fluorescence read-out. inhibition, % at 1 µM. 360,000 compounds, 2.3% hits. AID 588726; in the data active means inhibition above about 27%;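 further: 0% = vehicle and 100% = reference inhibitor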
# Mtb UGM inh – blocks M. tuberculosis UGM enzyme. purified UGM, fluorescence polarization probe displacement. inhibition, % at 10 µM. 320,000 compounds, 0.06% hits; in the data active means inhibition above about 10%, passing the limit was not always enough; inconclusive means no clear call, values can overlap the other calls
# Target sequence (P9WIQ1 whole entry, looked up): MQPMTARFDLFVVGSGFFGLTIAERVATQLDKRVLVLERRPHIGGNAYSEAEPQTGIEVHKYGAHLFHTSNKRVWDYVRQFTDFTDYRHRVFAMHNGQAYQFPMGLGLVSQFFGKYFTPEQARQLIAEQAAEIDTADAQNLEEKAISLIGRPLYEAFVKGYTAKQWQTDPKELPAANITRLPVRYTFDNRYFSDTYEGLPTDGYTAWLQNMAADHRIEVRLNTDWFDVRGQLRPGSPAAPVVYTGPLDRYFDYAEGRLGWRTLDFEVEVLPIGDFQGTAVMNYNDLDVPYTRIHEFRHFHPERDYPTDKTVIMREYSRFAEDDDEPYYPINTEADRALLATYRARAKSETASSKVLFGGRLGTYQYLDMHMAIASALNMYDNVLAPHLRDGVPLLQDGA
# FadD28 binding – blocks FadD28 binding to the bisubstrate probe; AID 588549; fluorescence polarization; inhibition, % at 12.5 µM; 360,000 compounds, 0.22% hits; in the data active means inhibition above about 8.5%, passing the limit was not always enough; inconclusive means no clear call, values can overlap the other calls
# GDH-TPI counter – counter-screen for M. tuberculosis FBA inhibitors: GDH-TPI coupled enzymes; GDH-TPI coupled enzyme counterscreen, NADH absorbance; inhibition, % at 4.8 µM; 360,000 compounds, 1.2% hits; AID 588335; in the data active means inhibition above about 30%;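 further: 0% = DMSO wells and 100% = wells lacking the enzyme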
# Rv3671c protease – inhibitors of M. tuberculosis serine protease Rv3671c; P9WHR9; inhibition, % at 5.96 µM; 320,000 compounds, 0.048% hits; in the data active means inhibition above about 38%;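 further: extracellular domain of Rv3671c used as enzyme; 0% = enzyme with DMSO and 100% = no enzyme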
# Mtb bLac sens – beta-lactam sensitization of Mtb H37Rv | M. tuberculosis H37Rv growth with meropenem, percent inhibition | 330,000 compounds, 0.27% hits | AID 434955 | inhibition, % at 25 µM; call rule not given here;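 further: growth measured after seven days incubation then overnight dye step; 0% = bacteria only wells and 100% = bacteria with antibiotic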
# The depositor's hits bear a star; ? = inconclusive; / = not tested or not shown; + = active, no number. Most compounds without a hit are left out; they make up all but 3.7% or so of the library.
SMILES,Mtb FBA inh,Mtb UGM inh,FadD28 binding,GDH-TPI counter,Rv3671c protease,Mtb bLac sens
C/C(=N\Nc1ccc(Cl)c(C(=O)O)c1)c1ccc(N2CCOCC2)cc1,-3,3,2,31*,11,-2
COc1ccc(-c2ccc(C(=S)N3CCN(C(C)=O)CC3)o2)cc1,7,0,-5,32*,-12,27
CCOC(=O)CN1C=C(c2ccc3ccccc3n2)C(C[N+](=O)[O-])c2ccccc21 (configuration not stated),19,17*,-4,9,5,-8
COc1ccc2nc(-c3cccc(N)c3)[nH]c2c1,177*,2,-3,17,2,4
Cc1nc2ccccc2c(=O)n1CCc1ccccc1,2,-3,-1,-3,-9,1
O=C(COc1ccc(/C=N/NC(=O)c2ccccc2O)cc1)Nc1ccc([N+](=O)[O-])cc1,0,0,-6,38*,5,11
CCC1([N+](=O)[O-])COC(c2ccc(Cl)cc2)OC1 (configuration not stated),0,/,-1,3,/,/
O=C(N/N=C/C=C/c1ccccc1)c1cccc(Br)c1,-6,3,-2,65*,10,99
CCC(=O)c1ccc(OCC(=O)OCC(=O)NC2CCCCCCC2)cc1,-3,-1,-3,-2,-2,-8
COC(=O)c1c(NC(=O)CS(=O)(=O)c2ccccc2)sc(C)c1C,2,/,-1,9,-4,-3
Cc1cc(NCCCn2ccnc2)n2nc(-c3ccc(Cl)cc3)cc2n1,8,4,-4,1,-8,55
CC1(C)Cc2c(c(N3CCOCC3)nc3sc(-c4ccc(C(=O)O)o4)c(N)c23)CO1,69*,0,0,37*,2,-4
Oc1[nH]c2ccccc2c1C=NCC1CCCO1 (configuration not stated),-2,-4,0,35*,4,17
Cc1cccc(N2C(=O)c3cccc4c(N)ccc(c34)C2=O)c1,-11,39*,-2,-10,11,-1
COc1cccc(COc2ccc3ccc(=O)oc3c2)c1,9,1,-3,10,-1,6
COc1ccc(NC2CCCN(C(=O)C3=NNC(=O)CC3)C2)cc1 (configuration not stated),-2,/,-3,-8,/,/
CCOc1ccc(/C=C2\CCCc3c2nc2ccccc2c3C(=O)O)cc1OC,-8,70*,4,11,3,-15
N#Cc1ccc(C(=O)Nc2nnc(-c3cccs3)o2)cc1,0,1,-2,33*,-4,97
COc1ccc2[nH]c3c(c2c1)CCn1c-3nc2ccccc2c1=O,16,1,-3,59*,-16,-1
O=C(OCc1ccccc1)N1CCC2CC1c1ccc(N3CCN(Cc4ccc5c(c4)OCO5)CC3)cc12 (configuration not stated),-3,/,-3,/,/,/
CCC(=O)Nc1ccc(C(=O)NNC(=O)CCCCC(=O)NNC(=O)c2ccc(NC(=O)CC)cc2)cc1,0,/,-1,7,/,/
CCCCC(NC(=O)Cc1c(C)c2cc3c4c(oc3c(C)c2oc1=O)CCCC4)C(=O)O (configuration not stated),12,-1,-5,1,-1,-4
Cc1nc2c(c(=O)n1CCC(C)C)c1nc3ccccc3nc1n2CC1CCCO1 (configuration not stated),19,2,-1,5,-3,-2
Cn1c(=O)c2cc(NC(=O)Cc3ccccc3F)ccc2n1Cc1ccc(Cl)cc1,133*,/,-4,4,/,/
CC(C)(Cl)C1Cc2cc3ccc(=O)oc3cc2O1 (configuration not stated),167*,0,0,26,-2,5
SMILES,Mtb FBA inh,Mtb UGM inh,FadD28 binding,GDH-TPI counter,Rv3671c protease,Mtb bLac sens
CNc1oc(-c2ccc(C)cc2)nc1P(=O)(c1ccccc1)c1ccccc1,-2,0,-2,17,1,11
CN(C)c1ccc(/C=N/NC(=O)c2ccccc2)cc1,0,0,-2,20,1,4
O=C(Nc1ccc(Oc2ccccc2)cc1)c1csc([C@@H]2C[C@H](O)[C@@H](CO)O2)n1,0,/,-6,-4,/,/
CCOC(=O)C1CCCN(C(=O)CCCn2c(=O)c3cccn3c3cccnc32)C1 (configuration not stated),7,-1,-2,2,1,-5
C=C(C)CN(CC)C(=O)CN1C(=O)NC2(CCc3ccccc32)C1=O (configuration not stated),1,2,0,4,2,-5
CN(C)c1ccc(/C=N/NC(=O)CNC(=O)c2ccc3c(c2)OCCO3)cc1,24,-3,0,40*,-5,7
CCN(C(=O)COC(=O)c1cc(-c2ccc(C)o2)nc2ccccc12)C1CCS(=O)(=O)C1 (configuration not stated),3,-1,-1,10,1,-2
CSCCC(NC(=O)OCc1ccccc1)NC(=O)OCc1ccccc1,7,/,0,/,/,/
CCCCC(=O)N(C)c1c(CC)nc2c(OCC(=O)c3ccc(Cl)cc3Cl)cccn12,-2,/,-5,-3,/,/
Cc1cccc(NC(=O)c2cc3c(s2)-c2c(C)cccc2OC3)n1,14,-1,-1,22,-3,-6
CSC1=NSC2=NC(=O)/C(=C/c3coc4ccccc4c3=O)C(=N)N12,8,-17,3,14,-15,2
Nc1nnc(CC(=O)N/N=C\c2ccc(-c3cccc(Cl)c3)o2)s1,-3,1,-11,33*,8,7
COc1cc(OC)c(OC)cc1/C=N/NC(=O)c1cc(-c2cccn2C)n[nH]1,4,-1,-3,38*,8,8
O=[N+]([O-])c1ccc(-c2ncc(-c3ccc(Br)cc3)o2)cc1,0,0,-1,7,-5,-8
COc1cc2cnc(-c3ccsc3)cc2cc1OC,5,-2,-6,6,4,14
CN(C)S(=O)(=O)c1ccc2c(c1)C(=NNC(N)=O)c1cc(S(=O)(=O)N(C)C)ccc1-2,-3,0,-4,18,/,7
CCOC(=O)c1cc2c(=O)n3cccc(C)c3nc2n(CCCOC)c1=NC(=O)c1cccnc1,+,1,-4,20,2,0
COc1ccc(Cn2c(O)c(/C=N/NC(=O)c3ccccc3O)c(=O)[nH]c2=O)cc1,10,0,17*,27,-13,3
CCN(CC)c1ncnc2c1ncn2[C@H]1CN(Cc2cc(OC)c(OC)c(OC)c2)C[C@@H](CO)O1,1,/,-1,11,/,/
CCn1c(=O)c2cc(C(=O)N(C)c3ccc(OC)cc3OC)sc2c2ccccc21,5,2,-21,49*,10,-2
O=c1oc(-c2ccc(O)c(O)c2)cc2cc(O)cc(O)c12,11,/,12*,32*,-11,-1
COc1ccc(C2/C(=C(/O)c3ccccc3)C(=O)C(=O)N2c2ccccn2)cc1OC (configuration not stated),-2,2,-3,5,0,-1
O=C1CCC(=O)c2oc3ccccc3c2N1,0,0,-3,31*,8,-5
COc1ccc(/C=C2/C(=O)N(Cc3ccco3)C(=O)N(C(C)C)C2=O)cc1,1,-2,9.5*,2,-22,-6
O=C(Nc1cccc([N+](=O)[O-])c1)NC1CCCCCCC1,0,1,18*,-8,/,97
